# Compounds with a hit are over-represented: about 6.8% of the library has one in this group of screens.
# Pf Dd2 inh: P. falciparum Dd2 growth inhibitors, primary screen, SYBR Green fluorescence, single dose replicates | 72 h; hits give low values | activity change, % at 10 µM | actives 2.3% (n = 94,000); in the data active = activity change below about -80%; inconclusive = no clear call, values can overlap the other calls
# C diff growth: C. difficile growth inhibitors, primary screen, HTS. growth activity, negative = inhibition, % at 16 µg/mL (by protocol). AID 1259249, 2017. actives 0.25% (n = 86,000). Clostridium difficile clinical isolate growth, OD600, 24 h; hits give low values;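 active = mean growth activity at or below -80% and every replicate also at or below -80%; inconclusive = mean at or below -80% but some replicate above -80%; inactive = mean growth activity above -80%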;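 note: 0% = DMSO wells and -100% = levofloxacin 16 µg/mL wells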
# T cruzi growth-1: T. cruzi intracellular proliferation inhibitors, primary screen, cell-based, beta-gal Tulahuen parasites, NIH3T3 host, luminescence; actives 5.9% (n = 77,000); T. cruzi beta-gal in NIH3T3, GalScreen luminescence, 90 h; inhibition, % at 8.34 µM; AID 624255, 2012;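 active = mean inhibition above about 93%, with at least 55% of replicates each passing it, limit read from the data, passing the limit was not always enough; inconclusive = only one of those two conditions holds; inactive = neither condition holds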
# T cruzi growth-2: T. cruzi intracellular proliferation inhibitors, confirmation, cell-based, NIH3T3 host, beta-gal parasite, luminescence, cherry-pick; shares compounds with T cruzi growth-1; T. cruzi beta-gal in NIH3T3, GalScreen luminescence, 90 h; inhibition, % at 8.35 µM; actives 72% (n = 5,600); AID 651739, 2012;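 active = mean replicate inhibition above about 95% and at least 55% of replicates individually reaching it, limit read from the data; inconclusive = only one of the two criteria is met; inactive = neither criterion is met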
# T cruzi growth-3: inhibitors of intracellular T. cruzi replication, confirmation, NIH3T3 host cells, beta-gal parasites, cherry-pick, set 2; shares compounds with T cruzi growth-1; T. cruzi beta-gal in NIH3T3, GalScreen luminescence, 90 h; actives 21% (n = 5,600); inhibition, % at 2.09 µM;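 active = mean inhibition above about 95%, with at least 55% of replicates also reaching it, limit read from the data; inconclusive = meets just one of the two conditions; inactive = meets neither condition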;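 note: plate controls were neutral control median for no effect and positive control median for full effect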
# NIH3T3 tox: cytotoxicity in mouse NIH/3T3 fibroblasts, confirmation, cytotoxicity control for T. cruzi proliferation inhibitor project, cell-based, cherry-pick, single point. shares compounds with T cruzi growth-1. NIH/3T3 viability, CellTiter-Glo ATP luminescence, 90 h. cytotoxicity (signal decrease), % at 8.35 µM. actives 14% (n = 5,600). AID 651742, 2012;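 active = mean signal decrease across replicates above about 35% based on untreated-well scatter, with enough replicates individually passing, limit read from the data; inconclusive = no rule stated though some were filed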;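 note: 0% = median of neutral control wells and 100% = median of positive control wells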
# NIH3T3 tox 2: NIH/3T3 fibroblast cytotoxicity, confirmation, cytotoxicity control, cell-based, cherry-pick, single point, set 2 | NIH/3T3 viability, CellTiter-Glo ATP luminescence, 90 h | inhibition, % at 24.9 µM | shares compounds with T cruzi growth-1 | actives 56% (n = 5,600);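 active = mean loss of cell viability signal at or above a set limit, and enough replicates individually reaching it; inconclusive = meets only the mean limit or only the replicate share; inactive = meets neither condition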;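 note: 0% = median of neutral control wells and 100% = median of positive control wells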
# Numbers without * were called inactive; u = inconclusive; x = no result shown.
SMILES,Pf Dd2 inh,C diff growth,T cruzi growth-1,T cruzi growth-2,T cruzi growth-3,NIH3T3 tox,NIH3T3 tox 2
CCNC(=O)[C@H]1[C@H](CO)[C@H]2Cn3c(ccc(-c4ccccc4F)c3=O)[C@H]2N1CC,9.1,-1.0,14.9,x,x,x,x
C[C@@H]1CCCCO[C@@H](CN(C)S(=O)(=O)c2ccc(Cl)cc2)[C@H](C)CN([C@H](C)CO)C(=O)c2cc(NS(=O)(=O)c3ccc(F)cc3)ccc2O1,-59.9,6.2,61.3,x,x,x,x
COc1ccc(CN(C)C[C@@H]2Oc3ccc(NC(=O)Cc4cn(C)c5ccccc45)cc3C(=O)N([C@H](C)CO)C[C@H]2C)cc1,13.1,-1.8,33.4,x,x,x,x
COc1ccccc1-c1ccc2c(c1)O[C@@H](CN(C)S(=O)(=O)c1ccc(C)cc1)[C@@H](C)CN([C@@H](C)CO)S2(=O)=O,-54.3,12.4,127.0*,105.2*,105.5*,52.8*,44.0*
CCCC(=O)N1CC2(CCN(C(=O)NC(C)C)CC2)c2c(n(C)c3cc(OC)ccc23)[C@@H]1CO,28.9,x,x,x,x,x,x
Cc1ccc(S(=O)(=O)N(C)C[C@@H]2Oc3cc(C#CC4CCCC4)ccc3S(=O)(=O)N([C@@H](C)CO)C[C@H]2C)cc1,-69.2,15.5,126.7*,101.1*,99.2*,45.9*,77.1*
CCNC(=O)C[C@H]1CC[C@H](NS(=O)(=O)c2ccc(F)cc2)[C@H](CO)O1,7.8,3.8,x,x,x,x,x
C[C@@H]1CN([C@H](C)CO)C(=O)c2cc(NC(=O)C3CCCCC3)ccc2O[C@@H](C)CCCCO[C@H]1CN(C)C(=O)Nc1ccc(F)cc1,-42.9,1.2,35.9,x,x,x,x
Cc1ccc(S(=O)(=O)N(C)C[C@H]2Oc3cc(-c4cccc(F)c4)ccc3S(=O)(=O)N([C@@H](C)CO)C[C@@H]2C)cc1,-47.9,0.5,123.5*,97.4*,94.2,12.1,38.0*
O=C(C[C@@H]1C[C@@H]2c3cc(NC(=O)CC4CC4)ccc3O[C@@H]2[C@H](CO)O1)NCCN1CCCCC1,-0.3,-0.5,-122.9,x,x,x,x
C[C@H](CO)N1C[C@H](C)[C@@H](CN(C)C(=O)CN(C)C)Oc2cc(C#Cc3ccccc3)ccc2S1(=O)=O,-83.1*,3.9,u,104.8*,62.2,1.8,103.7*
CCN1[C@@H]2c3ccc(-c4cccc(F)c4)c(=O)n3C[C@H]1[C@H](CO)[C@H]2C(=O)NCC1CC1,17.4,-5.7,41.3,x,x,x,x
CCC(=O)Nc1ccc2c(c1)OC[C@H](C)N(C(C)=O)C[C@@H](C)[C@H](OC)CN(C)C2=O,12.7,3.4,x,x,x,x,x
OC[C@@H]1[C@H](c2ccc(-c3ccccc3F)cc2)[C@@H]2CN(Cc3cccnc3)CCCCN12,-11.8,1.9,89.2,x,x,x,x
CCCNC(=O)N(C)C[C@@H]1Oc2ncc(-c3ccncc3)cc2C(=O)N([C@@H](C)CO)C[C@@H]1C,41.5,6.4,-25.2,x,x,x,x
OC[C@@H]1[C@H](c2ccc(-c3ccccc3F)cc2)[C@H]2CN(Cc3ccncc3)CCCCN12,-17.8,-13.2,106.7*,92.8,84.7,45.8*,102.9*
C[C@@H]1CN([C@@H](C)CO)S(=O)(=O)c2ccc(C#CCN(C)C)cc2O[C@H]1CN(C)Cc1ccc(F)cc1,-77.1,5.9,113.3*,u,91.1,51.1*,103.2*
O=C(C1CCCC1)N1CC2(C1)[C@@H](c1ccccc1)[C@H](CO)N2C(=O)c1cccnc1,9.9,-5.4,x,x,x,x,x
C[C@@H]1CN([C@@H](C)CO)C(=O)c2cccc(NC(=O)CCCCCC(=O)Nc3ccccc3N)c2O[C@H]1CN(C)C,-62.0,0.8,x,x,x,x,x
C[C@H]1CN([C@@H](C)CO)C(=O)c2cccc(NC(=O)c3nc4ccccc4s3)c2O[C@@H]1CN(C)Cc1ccc(-c2ccccc2)cc1,-33.7,6.2,94.5,x,x,x,x
COc1ccc(NC(=O)N(C)C[C@@H]2OCCCC[C@H](C)Oc3ccc(NS(C)(=O)=O)cc3C(=O)N([C@@H](C)CO)C[C@H]2C)cc1,-6.2,6.8,x,x,x,x,x
C[C@H]1CN([C@@H](C)CO)C(=O)c2cccc(NC(=O)CCCCCC(=O)Nc3ccccc3N)c2O[C@H]1CN(C)C(=O)Nc1ccc(F)cc1,-58.5,-1.8,x,x,x,x,x
COCC(=O)N(C)C[C@H]1Oc2cc(C3=CCCCC3)ccc2S(=O)(=O)N([C@H](C)CO)C[C@H]1C,43.4,1.3,47.3,x,x,x,x
C[C@H]1CN([C@@H](C)CO)S(=O)(=O)c2ccc(C#CC3CCCCC3)cc2O[C@H]1CN(C)C(=O)Cc1ccncc1,-17.9,x,42.1,x,x,x,x
C[C@@H]1CCCCO[C@H](CN(C)S(=O)(=O)c2ccc(Cl)cc2)[C@@H](C)CN([C@H](C)CO)C(=O)c2cc(NC(=O)c3ccccc3)ccc2O1,-77.7,3.5,104.2,x,x,x,x
SMILES,Pf Dd2 inh,C diff growth,T cruzi growth-1,T cruzi growth-2,T cruzi growth-3,NIH3T3 tox,NIH3T3 tox 2
C[C@@H]1CN([C@@H](C)CO)S(=O)(=O)c2ccc(C#Cc3ccccc3)cc2O[C@H]1CN(C)S(C)(=O)=O,-75.9,-8.6,68.5,x,x,x,x
O=C(C[C@@H]1CC[C@@H]2[C@H](COC[C@@H](O)CN2Cc2ccc(Oc3ccccc3)cc2)O1)Nc1nccs1,-32.0,-4.0,107.9*,101.9*,48.8,13.2,8.4
C[C@@H]1CCCCO[C@@H](CN(C)C(=O)Nc2ccc(C(F)(F)F)cc2)[C@@H](C)CN([C@H](C)CO)C(=O)c2cc(NC(=O)Nc3ccc4c(c3)OCO4)ccc2O1,-61.4,0.7,x,x,x,x,x
CC(C)CC#Cc1ccc2c(c1)O[C@@H](CN(C)CC1CCOCC1)[C@@H](C)CN([C@@H](C)CO)S2(=O)=O,-49.0,9.8,u,110.3*,u,25.5,105.1*
CO[C@H](CN(C)C(=O)c1cnccn1)[C@H](C)CN([C@@H](C)CO)S(=O)(=O)c1ccc(Cl)cc1,10.7,x,-27.2,x,x,x,x
COc1ccccc1-c1ccc2c(c1)O[C@@H](CN(C)C(C)=O)[C@@H](C)CN([C@@H](C)CO)S2(=O)=O,0.1,0.3,x,x,x,x,x
Cc1cccc(S(=O)(=O)N2C[C@H]3[C@@H](c4ccccc42)[C@@H](CO)N3CC2CCCC2)c1,-32.4,38.3,99.1*,103.6*,93.0,23.9,103.2*
COc1cccc(S(=O)(=O)N(C)C[C@H]2OCc3ccccc3-c3c(n(C)c4ccccc34)C(=O)N([C@@H](C)CO)C[C@H]2C)c1,-74.9,-9.8,74.2,x,x,x,x
C[C@H]1CCCCO[C@@H](CN(C)S(=O)(=O)c2ccccc2)[C@@H](C)CN([C@@H](C)CO)C(=O)c2cc(NC(=O)NC3CCCCC3)ccc2O1,-79.9,-12.2,x,x,x,x,x
